In the supplement of paper PMC11732987, “Enantioselective OTUD7B fragment discovery through chemoproteomics screening and high-throughput optimisation” (Communications Chemistry, 2025):

What was measured:
Test in all cases: log2 ratio of Biotin-Ahx-Ub-VS probe labelling (fragment/DMSO); higher = less target engagement (more negative = stronger competition), active = hit call of the paper (q ≤ 0.05, log2 ratio ≤ -1)
Conditions in all cases: compound concentration: 200 uM; treatment time: 3 h
USP42 = target: T1, USP42 (UniProt Q9H9J4)
T1 sequence (whole entry): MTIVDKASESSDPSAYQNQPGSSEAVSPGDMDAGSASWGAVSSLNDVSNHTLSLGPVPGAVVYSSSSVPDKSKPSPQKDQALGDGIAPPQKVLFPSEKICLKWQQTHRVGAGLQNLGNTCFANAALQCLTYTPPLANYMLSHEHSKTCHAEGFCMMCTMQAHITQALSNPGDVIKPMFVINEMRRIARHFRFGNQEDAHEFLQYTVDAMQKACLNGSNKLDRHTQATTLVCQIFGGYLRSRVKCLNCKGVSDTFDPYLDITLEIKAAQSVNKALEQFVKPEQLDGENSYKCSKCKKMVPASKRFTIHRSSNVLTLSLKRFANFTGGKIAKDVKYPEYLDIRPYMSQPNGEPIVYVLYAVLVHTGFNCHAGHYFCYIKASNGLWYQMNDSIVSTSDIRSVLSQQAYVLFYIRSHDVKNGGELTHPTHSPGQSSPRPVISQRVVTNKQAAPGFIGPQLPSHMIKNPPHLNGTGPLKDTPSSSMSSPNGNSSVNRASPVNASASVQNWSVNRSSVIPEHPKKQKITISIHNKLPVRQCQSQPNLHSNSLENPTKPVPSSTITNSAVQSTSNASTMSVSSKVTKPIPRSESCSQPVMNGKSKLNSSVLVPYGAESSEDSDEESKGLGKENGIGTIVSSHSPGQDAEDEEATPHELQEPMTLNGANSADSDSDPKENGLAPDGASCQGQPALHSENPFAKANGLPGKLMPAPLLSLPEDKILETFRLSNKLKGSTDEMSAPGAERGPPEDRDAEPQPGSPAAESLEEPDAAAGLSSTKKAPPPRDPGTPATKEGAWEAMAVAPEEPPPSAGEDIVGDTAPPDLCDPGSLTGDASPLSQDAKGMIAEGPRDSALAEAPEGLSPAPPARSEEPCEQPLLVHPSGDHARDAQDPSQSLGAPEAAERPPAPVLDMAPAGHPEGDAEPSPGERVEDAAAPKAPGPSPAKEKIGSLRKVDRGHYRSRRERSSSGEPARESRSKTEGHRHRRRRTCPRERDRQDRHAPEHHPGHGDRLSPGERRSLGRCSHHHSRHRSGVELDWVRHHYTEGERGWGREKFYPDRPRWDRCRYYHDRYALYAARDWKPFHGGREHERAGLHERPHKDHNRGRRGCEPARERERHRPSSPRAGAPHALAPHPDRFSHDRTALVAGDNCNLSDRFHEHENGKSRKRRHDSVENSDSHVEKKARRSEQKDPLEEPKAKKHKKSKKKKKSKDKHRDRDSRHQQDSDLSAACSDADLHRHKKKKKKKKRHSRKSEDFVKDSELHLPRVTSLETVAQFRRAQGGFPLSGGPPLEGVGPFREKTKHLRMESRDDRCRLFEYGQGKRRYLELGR
In short: (§1)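 Labelled DUBs from HEK293T lysate were NeutrAvidin-enriched, digested with LysC and trypsin, and run by diaPASEF LC-MS/MS. Before that, each 495 µg sample in Tris/CHAPS/IGEPAL buffer with protease inhibitors was treated in triplicate with fragment at 200 µM or vehicle for 3 h, then with Biotin-Ahx-Ub-VS at 0.5 µM final for 1 h. Values are average log2 ratios of fragment over vehicle by unpaired t-test, based on global-median-normalised Spectronaut label-free quantities from proteins with ≥2 unique peptides.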

USP46 = USP46 (UniProt P62068)
In short: as §1

USP47 = target: T2, USP47 (UniProt Q96K76)
T2 sequence (whole entry): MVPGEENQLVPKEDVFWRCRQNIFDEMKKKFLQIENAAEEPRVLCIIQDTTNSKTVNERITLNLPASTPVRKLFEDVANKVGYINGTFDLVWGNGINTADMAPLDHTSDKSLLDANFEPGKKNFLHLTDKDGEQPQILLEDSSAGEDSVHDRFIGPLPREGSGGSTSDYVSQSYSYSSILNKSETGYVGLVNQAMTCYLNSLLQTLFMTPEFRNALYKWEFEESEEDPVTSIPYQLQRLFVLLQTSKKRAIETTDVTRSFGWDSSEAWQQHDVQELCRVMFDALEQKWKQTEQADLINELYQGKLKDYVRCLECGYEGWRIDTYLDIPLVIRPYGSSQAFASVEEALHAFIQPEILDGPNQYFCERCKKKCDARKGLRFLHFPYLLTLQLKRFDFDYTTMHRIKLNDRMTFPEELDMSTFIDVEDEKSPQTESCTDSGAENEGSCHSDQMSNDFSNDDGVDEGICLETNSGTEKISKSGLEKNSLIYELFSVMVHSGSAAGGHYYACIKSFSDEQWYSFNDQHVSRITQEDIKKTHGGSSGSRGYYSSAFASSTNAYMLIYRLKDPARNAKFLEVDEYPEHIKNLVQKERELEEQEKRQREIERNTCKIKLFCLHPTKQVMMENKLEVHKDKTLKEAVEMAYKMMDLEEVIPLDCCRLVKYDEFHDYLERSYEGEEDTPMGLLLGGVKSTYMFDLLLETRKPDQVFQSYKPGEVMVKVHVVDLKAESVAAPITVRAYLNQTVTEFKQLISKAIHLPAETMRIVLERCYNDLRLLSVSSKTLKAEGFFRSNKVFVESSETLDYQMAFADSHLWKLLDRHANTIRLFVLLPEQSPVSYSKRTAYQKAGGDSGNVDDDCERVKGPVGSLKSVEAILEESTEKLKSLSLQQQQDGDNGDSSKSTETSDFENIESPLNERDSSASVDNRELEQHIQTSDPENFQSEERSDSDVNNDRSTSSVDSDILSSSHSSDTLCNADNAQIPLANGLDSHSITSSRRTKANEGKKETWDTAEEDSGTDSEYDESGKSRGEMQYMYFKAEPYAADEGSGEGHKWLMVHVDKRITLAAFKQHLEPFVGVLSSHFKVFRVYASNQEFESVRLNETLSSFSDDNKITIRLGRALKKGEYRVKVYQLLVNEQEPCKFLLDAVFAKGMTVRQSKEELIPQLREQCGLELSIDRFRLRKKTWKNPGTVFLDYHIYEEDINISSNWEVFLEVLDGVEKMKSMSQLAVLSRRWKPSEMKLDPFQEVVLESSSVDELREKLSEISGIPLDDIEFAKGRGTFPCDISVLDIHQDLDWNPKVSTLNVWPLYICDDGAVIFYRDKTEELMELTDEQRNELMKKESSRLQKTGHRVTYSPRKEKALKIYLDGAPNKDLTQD
In short: as §1

USP48 = target: T3, USP48 (UniProt Q86UV5)
T3 sequence (whole entry): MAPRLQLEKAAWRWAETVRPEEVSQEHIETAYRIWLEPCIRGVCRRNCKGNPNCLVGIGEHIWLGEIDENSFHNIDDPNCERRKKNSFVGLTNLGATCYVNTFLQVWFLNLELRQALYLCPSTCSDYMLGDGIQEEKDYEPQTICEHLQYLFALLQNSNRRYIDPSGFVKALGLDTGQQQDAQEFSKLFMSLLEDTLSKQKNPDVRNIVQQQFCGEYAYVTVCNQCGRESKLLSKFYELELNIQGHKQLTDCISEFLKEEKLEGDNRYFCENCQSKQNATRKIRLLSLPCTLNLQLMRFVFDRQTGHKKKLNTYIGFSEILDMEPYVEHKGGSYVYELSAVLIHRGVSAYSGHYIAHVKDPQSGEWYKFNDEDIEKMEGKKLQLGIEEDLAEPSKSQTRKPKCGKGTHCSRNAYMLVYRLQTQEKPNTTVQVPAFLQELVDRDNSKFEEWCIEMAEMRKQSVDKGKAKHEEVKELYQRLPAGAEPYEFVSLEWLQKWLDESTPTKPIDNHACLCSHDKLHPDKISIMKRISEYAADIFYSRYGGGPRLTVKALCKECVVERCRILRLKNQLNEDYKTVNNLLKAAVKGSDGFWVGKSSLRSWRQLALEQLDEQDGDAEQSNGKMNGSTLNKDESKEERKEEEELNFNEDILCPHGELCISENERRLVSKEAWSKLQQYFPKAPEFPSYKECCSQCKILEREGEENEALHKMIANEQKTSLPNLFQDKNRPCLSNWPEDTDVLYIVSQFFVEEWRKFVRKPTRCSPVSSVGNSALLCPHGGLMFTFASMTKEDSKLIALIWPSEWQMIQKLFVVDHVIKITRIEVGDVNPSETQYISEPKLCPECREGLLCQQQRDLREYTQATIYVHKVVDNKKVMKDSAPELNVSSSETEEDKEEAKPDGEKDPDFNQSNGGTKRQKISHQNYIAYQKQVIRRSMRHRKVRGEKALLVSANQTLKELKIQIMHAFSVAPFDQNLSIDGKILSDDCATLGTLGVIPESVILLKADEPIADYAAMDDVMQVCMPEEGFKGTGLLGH
In short: as §1

USP5 = target: T4, USP5 (UniProt P45974)
T4 sequence (whole entry): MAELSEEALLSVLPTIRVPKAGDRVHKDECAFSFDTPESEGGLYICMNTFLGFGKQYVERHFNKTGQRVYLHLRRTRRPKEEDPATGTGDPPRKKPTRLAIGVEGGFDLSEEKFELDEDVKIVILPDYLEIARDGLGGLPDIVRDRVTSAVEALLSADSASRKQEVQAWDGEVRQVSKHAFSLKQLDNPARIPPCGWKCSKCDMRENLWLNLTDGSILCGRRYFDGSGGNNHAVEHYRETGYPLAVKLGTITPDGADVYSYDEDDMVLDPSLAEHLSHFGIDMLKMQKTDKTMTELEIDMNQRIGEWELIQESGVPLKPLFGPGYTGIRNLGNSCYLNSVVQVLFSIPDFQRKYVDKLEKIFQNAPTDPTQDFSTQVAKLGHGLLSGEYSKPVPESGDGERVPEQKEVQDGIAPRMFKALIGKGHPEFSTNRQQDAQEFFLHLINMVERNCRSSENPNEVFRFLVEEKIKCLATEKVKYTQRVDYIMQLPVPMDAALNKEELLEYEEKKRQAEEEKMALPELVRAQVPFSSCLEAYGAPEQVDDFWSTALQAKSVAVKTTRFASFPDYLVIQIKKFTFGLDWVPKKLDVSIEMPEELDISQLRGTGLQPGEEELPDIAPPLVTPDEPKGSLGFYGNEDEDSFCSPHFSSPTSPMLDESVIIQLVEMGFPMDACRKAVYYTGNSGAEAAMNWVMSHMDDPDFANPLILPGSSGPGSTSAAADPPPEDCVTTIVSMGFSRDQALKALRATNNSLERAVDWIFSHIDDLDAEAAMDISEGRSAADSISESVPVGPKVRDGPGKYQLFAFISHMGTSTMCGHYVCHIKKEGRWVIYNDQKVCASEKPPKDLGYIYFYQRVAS
In short: as §1

USP54 = USP54 (UniProt Q70EL1)
In short: as §1

USP7 = USP7 (UniProt Q93009)
In short: as §1

USP8 = target: T5, USP8 (UniProt P40818)
T5 sequence (whole entry): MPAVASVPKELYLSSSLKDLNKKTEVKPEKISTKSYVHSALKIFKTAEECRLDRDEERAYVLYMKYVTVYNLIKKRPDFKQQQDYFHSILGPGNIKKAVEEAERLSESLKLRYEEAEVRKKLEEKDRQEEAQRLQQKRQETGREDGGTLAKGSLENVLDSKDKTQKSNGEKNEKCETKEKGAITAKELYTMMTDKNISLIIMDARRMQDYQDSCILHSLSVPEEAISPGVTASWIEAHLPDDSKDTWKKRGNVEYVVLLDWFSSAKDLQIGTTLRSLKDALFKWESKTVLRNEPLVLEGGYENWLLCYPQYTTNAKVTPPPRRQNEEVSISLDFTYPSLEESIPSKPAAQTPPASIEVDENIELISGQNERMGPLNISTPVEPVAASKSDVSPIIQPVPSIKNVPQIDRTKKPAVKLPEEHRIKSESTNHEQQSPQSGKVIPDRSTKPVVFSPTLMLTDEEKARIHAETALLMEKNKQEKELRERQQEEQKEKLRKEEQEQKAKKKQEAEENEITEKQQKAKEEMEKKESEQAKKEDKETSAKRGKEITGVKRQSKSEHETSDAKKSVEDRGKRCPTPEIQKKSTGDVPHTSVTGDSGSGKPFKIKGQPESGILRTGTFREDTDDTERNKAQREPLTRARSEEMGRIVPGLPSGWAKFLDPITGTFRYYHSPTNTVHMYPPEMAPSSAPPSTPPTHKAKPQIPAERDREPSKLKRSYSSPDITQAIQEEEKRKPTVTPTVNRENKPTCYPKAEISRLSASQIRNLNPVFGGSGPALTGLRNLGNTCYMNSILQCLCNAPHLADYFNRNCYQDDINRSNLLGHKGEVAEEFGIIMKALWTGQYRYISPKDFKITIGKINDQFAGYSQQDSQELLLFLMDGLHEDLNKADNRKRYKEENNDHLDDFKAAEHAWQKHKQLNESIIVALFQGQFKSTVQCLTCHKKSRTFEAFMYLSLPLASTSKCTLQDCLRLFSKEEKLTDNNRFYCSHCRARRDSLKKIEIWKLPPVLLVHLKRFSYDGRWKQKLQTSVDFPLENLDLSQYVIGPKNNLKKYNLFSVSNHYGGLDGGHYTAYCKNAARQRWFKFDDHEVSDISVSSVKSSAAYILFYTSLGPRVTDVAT
In short: as §1

USP9X = USP9X (UniProt Q93008)
In short: as §1

UniProt O00487 = target: UniProt O00487
In short: as §1

Measured: log2 ratio of Biotin-Ahx-Ub-VS probe labelling

Chain of USP46 (P62068 whole entry): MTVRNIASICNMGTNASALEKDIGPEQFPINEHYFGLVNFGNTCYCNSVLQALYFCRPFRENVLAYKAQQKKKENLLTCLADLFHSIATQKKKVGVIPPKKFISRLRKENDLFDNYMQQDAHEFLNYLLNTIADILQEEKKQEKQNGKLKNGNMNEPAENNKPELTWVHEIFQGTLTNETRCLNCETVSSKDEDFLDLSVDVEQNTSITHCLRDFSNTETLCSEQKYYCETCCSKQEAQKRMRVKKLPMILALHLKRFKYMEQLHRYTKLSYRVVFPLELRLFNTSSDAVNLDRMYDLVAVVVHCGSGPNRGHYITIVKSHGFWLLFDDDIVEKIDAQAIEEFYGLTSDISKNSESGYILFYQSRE
Chain of UniProt O00487 (O00487 whole entry): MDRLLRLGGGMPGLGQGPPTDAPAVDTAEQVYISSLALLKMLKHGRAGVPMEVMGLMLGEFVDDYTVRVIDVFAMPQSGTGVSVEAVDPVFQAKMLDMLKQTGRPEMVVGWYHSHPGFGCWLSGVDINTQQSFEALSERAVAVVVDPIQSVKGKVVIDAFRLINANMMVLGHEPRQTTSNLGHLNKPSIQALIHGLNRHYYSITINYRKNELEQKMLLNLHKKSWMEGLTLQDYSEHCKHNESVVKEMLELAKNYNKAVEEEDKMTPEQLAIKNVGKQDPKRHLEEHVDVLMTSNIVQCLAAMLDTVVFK
Chain of USP7 (Q93009 whole entry, looked up): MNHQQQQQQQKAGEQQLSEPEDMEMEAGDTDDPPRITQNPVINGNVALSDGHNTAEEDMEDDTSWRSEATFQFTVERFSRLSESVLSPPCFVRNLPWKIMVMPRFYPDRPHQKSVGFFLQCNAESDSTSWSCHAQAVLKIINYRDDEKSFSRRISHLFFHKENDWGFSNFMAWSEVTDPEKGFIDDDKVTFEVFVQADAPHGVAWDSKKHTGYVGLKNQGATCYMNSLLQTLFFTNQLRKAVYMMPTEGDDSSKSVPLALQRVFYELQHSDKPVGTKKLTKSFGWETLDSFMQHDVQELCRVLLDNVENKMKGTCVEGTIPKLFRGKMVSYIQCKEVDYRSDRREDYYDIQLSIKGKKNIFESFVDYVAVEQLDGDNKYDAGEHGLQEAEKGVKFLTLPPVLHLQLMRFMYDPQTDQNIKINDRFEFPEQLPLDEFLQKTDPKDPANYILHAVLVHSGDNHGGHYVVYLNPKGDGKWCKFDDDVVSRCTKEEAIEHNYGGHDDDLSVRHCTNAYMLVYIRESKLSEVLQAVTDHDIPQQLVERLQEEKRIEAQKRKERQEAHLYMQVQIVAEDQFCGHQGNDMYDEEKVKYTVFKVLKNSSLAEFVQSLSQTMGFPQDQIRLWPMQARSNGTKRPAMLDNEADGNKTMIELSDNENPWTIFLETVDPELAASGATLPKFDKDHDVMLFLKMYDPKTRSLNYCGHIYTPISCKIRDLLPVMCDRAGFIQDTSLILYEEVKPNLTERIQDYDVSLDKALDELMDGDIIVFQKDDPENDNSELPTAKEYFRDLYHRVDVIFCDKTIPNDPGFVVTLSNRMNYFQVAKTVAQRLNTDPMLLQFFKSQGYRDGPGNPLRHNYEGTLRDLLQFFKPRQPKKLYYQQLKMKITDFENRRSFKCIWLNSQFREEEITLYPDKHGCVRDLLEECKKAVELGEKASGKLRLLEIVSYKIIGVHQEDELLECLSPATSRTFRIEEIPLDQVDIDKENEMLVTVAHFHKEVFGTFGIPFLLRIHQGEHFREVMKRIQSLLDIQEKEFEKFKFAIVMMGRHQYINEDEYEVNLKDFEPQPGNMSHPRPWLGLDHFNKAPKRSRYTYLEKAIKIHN
Chain of USP54 (Q70EL1 whole entry): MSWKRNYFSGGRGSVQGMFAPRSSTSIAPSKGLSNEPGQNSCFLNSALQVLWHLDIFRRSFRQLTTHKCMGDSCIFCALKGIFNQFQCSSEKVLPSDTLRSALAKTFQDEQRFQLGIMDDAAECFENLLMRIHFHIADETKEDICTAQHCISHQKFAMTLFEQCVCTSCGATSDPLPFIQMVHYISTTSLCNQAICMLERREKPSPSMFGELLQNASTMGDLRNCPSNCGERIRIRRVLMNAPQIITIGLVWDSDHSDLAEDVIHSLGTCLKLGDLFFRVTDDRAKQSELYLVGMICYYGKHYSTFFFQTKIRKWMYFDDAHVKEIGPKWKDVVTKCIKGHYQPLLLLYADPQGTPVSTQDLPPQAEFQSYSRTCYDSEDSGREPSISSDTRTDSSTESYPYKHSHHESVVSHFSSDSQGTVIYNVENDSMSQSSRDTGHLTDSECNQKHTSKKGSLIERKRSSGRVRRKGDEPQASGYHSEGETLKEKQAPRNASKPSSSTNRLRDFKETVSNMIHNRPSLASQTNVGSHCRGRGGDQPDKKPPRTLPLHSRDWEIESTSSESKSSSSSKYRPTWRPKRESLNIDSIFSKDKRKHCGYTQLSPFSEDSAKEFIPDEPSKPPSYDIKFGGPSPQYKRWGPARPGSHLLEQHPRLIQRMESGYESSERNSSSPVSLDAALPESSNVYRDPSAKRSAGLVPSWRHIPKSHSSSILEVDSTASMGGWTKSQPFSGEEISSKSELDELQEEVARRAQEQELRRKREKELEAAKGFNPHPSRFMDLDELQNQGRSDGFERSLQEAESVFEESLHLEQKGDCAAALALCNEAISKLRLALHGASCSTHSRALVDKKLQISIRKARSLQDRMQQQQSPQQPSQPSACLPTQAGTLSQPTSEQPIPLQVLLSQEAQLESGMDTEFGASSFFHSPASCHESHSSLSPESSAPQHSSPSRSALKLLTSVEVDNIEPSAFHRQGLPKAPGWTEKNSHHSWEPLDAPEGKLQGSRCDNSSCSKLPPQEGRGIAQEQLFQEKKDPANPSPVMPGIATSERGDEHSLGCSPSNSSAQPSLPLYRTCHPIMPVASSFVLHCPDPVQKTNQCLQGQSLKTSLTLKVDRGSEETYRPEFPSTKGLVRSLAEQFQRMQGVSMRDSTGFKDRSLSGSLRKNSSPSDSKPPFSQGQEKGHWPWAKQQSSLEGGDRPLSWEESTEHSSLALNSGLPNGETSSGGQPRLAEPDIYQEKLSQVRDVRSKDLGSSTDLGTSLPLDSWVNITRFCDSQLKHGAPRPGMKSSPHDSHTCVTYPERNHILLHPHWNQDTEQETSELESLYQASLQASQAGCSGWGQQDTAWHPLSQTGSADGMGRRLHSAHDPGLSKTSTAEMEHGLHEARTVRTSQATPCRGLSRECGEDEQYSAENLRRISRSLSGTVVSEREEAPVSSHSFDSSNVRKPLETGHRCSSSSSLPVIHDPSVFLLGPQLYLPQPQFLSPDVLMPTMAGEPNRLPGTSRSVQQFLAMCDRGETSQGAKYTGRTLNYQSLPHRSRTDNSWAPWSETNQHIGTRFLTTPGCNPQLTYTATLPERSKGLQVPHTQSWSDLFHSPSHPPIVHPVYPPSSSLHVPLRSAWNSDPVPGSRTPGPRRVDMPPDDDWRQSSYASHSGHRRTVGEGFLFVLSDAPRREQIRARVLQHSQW

C[C@@H](NC(=O)CCl)c1cccc(C#N)c1
inactive: USP42 0.213 | USP46 0.013 | USP47 -0.609 | USP48 -0.209 | USP5 0.067 | USP54 0.0518 | USP7 -0.0563 | USP8 -0.19 | USP9X -0.116 | UniProt O00487 0.0457
